Compound activity as filed in PubChem BioAssay.
The list is not random: actives were taken first. Their share in the collection is about 9.5%.
ALDH1A1 inh = inhibitors of human aldehyde dehydrogenase 1A1; Purified ALDH1A1, NADH fluorescence, propionaldehyde substrate; Potency, µM (highest dose often 75.3 µM), for the others: at the top dose activity, negative = inhibition, hits mostly inhibitors; 7.3% of 220,000 active; AID 1030; active = well fitted inhibition curve with a large enough effect, not every such curve was filed as active; inconclusive = small, poorly fitted or top-dose-only effect, or another doubt; inactive = no such curve, though single readings can be large or run the other way;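 also: plate controls were no enzyme wells and a reference inhibitor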
Tau ThT inhib = blocks human tau fibril formation measured by thioflavin T | recombinant tau K18 P301L, heparin-induced fibrillization, ThT fluorescence | Potency, µM (titrated, usually from 57.4 µM), inactives show top-dose activity, negative = inhibition, usual class: inhibitors | 2.1% of 270,000 active | P10636; also: nearly all actives have a fitted effect of over 55% in size
Target sequence (P10636 561-689 P618L limits assumed): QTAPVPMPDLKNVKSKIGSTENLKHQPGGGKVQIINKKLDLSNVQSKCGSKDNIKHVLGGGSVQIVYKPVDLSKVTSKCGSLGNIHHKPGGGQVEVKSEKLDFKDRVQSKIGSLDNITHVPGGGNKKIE
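ThT emission at 510 nm, taken 1 hr after adding 30 uM dye, quantifies aggregates formed when 20 uM heparin acts on human tau K18 P301L for 6 hr at 37 C.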
Tau FP inhib = tau fibrillization inhibition (FP); Potency, µM (series often up to 57.7 µM), for the others: at the highest dose activity, negative = inhibition, most hits filed as inhibitors; K18 P301L tau heparin fibrillization, Alexa594 FP, 6 h; 0.39% of 280,000 active; P10636; also: nearly all actives have a fitted effect of over 55% in size
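FP of Alexa 594-tau after heparin (20 uM) induction. Substrate: human K18 P301L, 15 uM unlabeled, 0.24 uM labeled. Buffer 100 mM sodium acetate pH 7. 6 hr, 37 C.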
NPSR antagonist = antagonists of human neuropeptide S receptor cAMP signaling; CHO-NPSR cells, cAMP TR-FRET, antagonist mode; Potency, µM (top dose mostly 38.3 µM), for the others: at the highest dose activity change, negative = inhibition, most hits filed as inhibitors; 1% of 220,000 active; also: nearly all actives have a fitted effect of over 50% in size
Tau fluor counter = counter-screen for tau fibril formation inhibitors; tau K18 P301L Alexa594 fluorescence, heparin fibrillization; Potency, µM (top dose mostly 57.7 µM), inactives show at the top dose activity change, negative = decrease; 0.93% of 280,000 active; AID 1463; also: nearly all actives have a fitted effect of over 55% in size
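Human tau K18 P301L (15 uM unlabeled, 0.24 uM Alexa 594-labeled) in 100 mM sodium acetate pH 7 with 20 uM heparin, 6 hr at 37 C. ThT 30 uM added, 1 hr ambient; Alexa 594 FP and total fluorescence read at 555/632 nm.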
HPGD block = HPGD (human) dehydrogenase inhibition | P15428 | purified HPGD, NADH fluorescence kinetic, PGE2 substrate | Potency, µM, for the others: at the top dose activity change, negative = inhibition, usual class: inhibitors | 4.3% of 150,000 active | AID 894; active = well fitted inhibition curve with a large enough effect, not every such curve was filed as active; inconclusive = small, poorly fitted or top-dose-only effect, or another doubt; inactive = no such curve, though single readings can be large or run the other way
Target sequence (P15428 whole entry, looked up): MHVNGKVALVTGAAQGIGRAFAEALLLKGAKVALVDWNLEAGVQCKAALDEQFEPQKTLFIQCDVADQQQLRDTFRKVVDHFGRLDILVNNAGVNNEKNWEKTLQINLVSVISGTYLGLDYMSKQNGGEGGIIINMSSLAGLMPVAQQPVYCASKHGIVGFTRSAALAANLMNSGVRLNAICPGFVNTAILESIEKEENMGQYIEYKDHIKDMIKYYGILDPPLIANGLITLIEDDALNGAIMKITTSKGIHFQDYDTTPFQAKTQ
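NADH formation kinetics: reaction with 30 uM PGE2 and 1 mM NAD+ (final), 20 nM enzyme, Tris-HCl pH 8 with Tween 20, after 15 min compound preincubation at room temperature. Fluorescence change, last versus first of five reads.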
The depositor's hits bear a star; [ ] = dose if it differs, or a comment. Unless noted, calls follow the shape of the dose curve; as a rule, active = well fitted curve in the direction sought with a large enough effect; inconclusive = small, poorly fitted or top-dose-only effect, or another doubt; inactive = no such curve, though single readings can be large; an effect the other way counts as inactive or inconclusive. Unless noted, % is scaled to controls: 0 for no effect and ±100 for the full control effect; potency is read from the fitted curve at half-maximal effect.

`O=C1CC(c2ccc(O)c(O)c2)Oc2c1ccc(O)c2O` (centres undefined) gave Tau ThT inhib 16µM*, Tau FP inhib inconclusive, NPSR antagonist 12% and Tau fluor counter inconclusive.
COc1ccc(Br)cc1C(=O)Nc1ccc(C(=O)NCC(C)C)cc1 was read as ALDH1A1 inh inconclusive, Tau ThT inhib 1%, Tau FP inhib -13%, NPSR antagonist 28% and Tau fluor counter -9%.
`CS(=O)(=O)NN1C(=O)c2ccccc2NC1c1c[nH]c2ccccc12` (centres undefined) gave ALDH1A1 inh inconclusive, Tau ThT inhib 0%, Tau FP inhib 0%, NPSR antagonist 14%, Tau fluor counter -2% and HPGD block -21%.
`CC(C)Cc1nc2oc3c(Cl)ncnc3c2c2c1CCCC2` gave Tau ThT inhib -15%, Tau FP inhib -8%, NPSR antagonist -31% and Tau fluor counter -13%.
Screening O=C(Nc1ncc(Cc2ccccc2Cl)s1)C1CCCO1 (centres undefined) returned ALDH1A1 inh 0%, Tau ThT inhib -8%, Tau FP inhib -1%, NPSR antagonist 0%[46.1 µM], Tau fluor counter -15% and HPGD block -16%.
Cc1[nH]n(-c2ccccc2)c(=S)c1C=Nc1ccc([N+](=O)[O-])cc1 was read as ALDH1A1 inh 5.6µM*, Tau ThT inhib 25µM*, Tau FP inhib inconclusive, NPSR antagonist -5%, Tau fluor counter -19% and HPGD block 3.5µM*.
O=C(NCc1cccnc1)c1cc(Sc2ccccc2Cl)nc2ccccc12 was read as ALDH1A1 inh 7.9µM*, Tau ThT inhib -10%, Tau FP inhib 14%, NPSR antagonist -4%, Tau fluor counter -16% and HPGD block -7%.
Screening COc1ccccc1NC(=O)Cn1c(=O)n(Cc2ccc3c(c2)OCO3)c(=O)c2oc3ccccc3c21 returned Tau ThT inhib 16%, Tau FP inhib -10% and Tau fluor counter -30%.
`CCOC(=O)c1sc(N2C(=O)c3oc4ccc(C)cc4c(=O)c3C2c2ccccc2F)nc1C` (centres undefined) gave Tau ThT inhib -11%, Tau FP inhib -3% and Tau fluor counter -11%.
Screening Oc1[nH]c(=S)sc1C=C1N=c2ccccc2=N1 returned ALDH1A1 inh 6%, Tau ThT inhib 14µM*, Tau FP inhib -1%, NPSR antagonist inconclusive and Tau fluor counter -29%.
For COc1ccccc1OCC(=O)Nc1ccc(S(=O)(=O)Nc2nc(C)cc(C)n2)cc1 the results were ALDH1A1 inh -13%, Tau ThT inhib -8%, Tau FP inhib -4%, NPSR antagonist -8%[46.1 µM], Tau fluor counter -4% and HPGD block inconclusive.
`O=C(c1cc2c(s1)CCCC2)n1cccn1` gave ALDH1A1 inh inconclusive, Tau ThT inhib -6%, Tau FP inhib -3%, NPSR antagonist 6%[46.1 µM], Tau fluor counter -9% and HPGD block 16µM*.
Screening O=C(CN1CCSC1=NCc1ccccc1)c1ccc(Cl)c(Cl)c1 returned ALDH1A1 inh 13µM*, Tau ThT inhib 3%, Tau FP inhib 11%, NPSR antagonist -5%[46.1 µM], Tau fluor counter 10% and HPGD block -14%.
COCCCNc1ncnc2onc(-c3ccc(F)cc3)c12 was read as Tau ThT inhib -3%, Tau FP inhib -8% and Tau fluor counter -5%.
Screening CCn1c(SCC(=O)c2ccc(OC)cc2)nnc1C(C)NC(=O)c1ccc(OC)cc1 (centres undefined) returned ALDH1A1 inh 12µM*, Tau ThT inhib -11%, Tau FP inhib 5%, NPSR antagonist 2%[46.1 µM], Tau fluor counter 3% and HPGD block -16%.
`COc1ccc(CCn2c(-c3ccc(Cl)cc3)n[nH]c2=S)cc1OC` gave ALDH1A1 inh inconclusive, Tau ThT inhib -13%, Tau FP inhib -2%, NPSR antagonist -15% and Tau fluor counter -12%.
Screening O=C(Cn1nnc(-c2ccc(CN3CCOCC3)cc2)n1)N(c1ccccc1)c1ccccc1 returned ALDH1A1 inh 11µM*, Tau ThT inhib -5%, Tau FP inhib 6%, NPSR antagonist 15% and Tau fluor counter -5%.
